KDM5B inhibitor – blocks human KDM5B histone demethylase activity | KDM5B demethylase, FDH-coupled NADH fluorescence (FDH is formaldehyde dehydrogenase) | Potency, µM (top dose mostly 57.7 µM), most hits filed as inhibitors | 2.6% of 220,000 active | AID 1347165; active means well fitted inhibition curve with a large enough effect; further: 0% is about no effect; nearly all actives have a fitted effect of over 70% in size
Target sequence (Q9UGL1 whole entry, looked up): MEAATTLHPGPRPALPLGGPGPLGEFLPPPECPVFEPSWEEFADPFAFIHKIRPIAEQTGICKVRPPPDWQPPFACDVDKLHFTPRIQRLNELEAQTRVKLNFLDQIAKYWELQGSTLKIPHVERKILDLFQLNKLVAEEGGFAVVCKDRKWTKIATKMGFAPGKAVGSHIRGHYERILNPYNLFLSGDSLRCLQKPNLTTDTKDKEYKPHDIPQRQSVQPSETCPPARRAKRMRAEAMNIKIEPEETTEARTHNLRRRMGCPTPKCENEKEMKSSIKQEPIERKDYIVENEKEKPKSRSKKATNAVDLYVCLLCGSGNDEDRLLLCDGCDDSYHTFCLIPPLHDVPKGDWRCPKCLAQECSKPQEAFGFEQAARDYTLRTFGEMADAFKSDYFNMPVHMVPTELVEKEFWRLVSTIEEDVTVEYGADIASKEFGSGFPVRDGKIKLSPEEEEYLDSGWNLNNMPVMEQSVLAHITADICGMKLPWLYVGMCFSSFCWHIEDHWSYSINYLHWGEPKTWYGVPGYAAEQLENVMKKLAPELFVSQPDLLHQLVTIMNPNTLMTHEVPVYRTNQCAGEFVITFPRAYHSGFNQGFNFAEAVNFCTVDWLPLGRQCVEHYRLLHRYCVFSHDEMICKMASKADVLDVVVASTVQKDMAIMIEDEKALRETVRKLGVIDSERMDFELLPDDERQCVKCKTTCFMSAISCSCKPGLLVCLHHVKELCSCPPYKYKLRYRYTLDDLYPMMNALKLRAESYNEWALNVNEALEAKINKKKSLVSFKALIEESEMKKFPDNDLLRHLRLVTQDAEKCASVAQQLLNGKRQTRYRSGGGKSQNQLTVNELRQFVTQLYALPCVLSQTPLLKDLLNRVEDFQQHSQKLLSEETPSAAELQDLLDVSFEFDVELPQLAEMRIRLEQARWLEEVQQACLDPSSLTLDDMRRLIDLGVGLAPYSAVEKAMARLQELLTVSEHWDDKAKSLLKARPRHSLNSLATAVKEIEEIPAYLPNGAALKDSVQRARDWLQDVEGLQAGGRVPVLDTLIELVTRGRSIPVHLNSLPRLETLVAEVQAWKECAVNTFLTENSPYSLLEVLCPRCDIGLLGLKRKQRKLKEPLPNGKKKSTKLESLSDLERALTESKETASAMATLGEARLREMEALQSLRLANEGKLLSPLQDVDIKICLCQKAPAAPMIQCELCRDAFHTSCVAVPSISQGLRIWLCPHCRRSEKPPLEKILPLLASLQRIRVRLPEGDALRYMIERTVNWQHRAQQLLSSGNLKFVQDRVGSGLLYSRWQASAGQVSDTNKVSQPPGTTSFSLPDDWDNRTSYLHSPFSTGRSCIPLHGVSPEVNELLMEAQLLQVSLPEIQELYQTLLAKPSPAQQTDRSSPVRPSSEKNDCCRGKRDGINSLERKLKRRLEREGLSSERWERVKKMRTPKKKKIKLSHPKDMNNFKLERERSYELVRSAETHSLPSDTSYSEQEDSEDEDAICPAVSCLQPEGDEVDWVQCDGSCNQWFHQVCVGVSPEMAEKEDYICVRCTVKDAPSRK
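Compound dilutions met 200 nM (final) KDM5BΔAP for 10 min at room temperature before substrate addition. The substrate mix held 12.5 µM H3K4me3 with cofactors 25 µM α-ketoglutarate and 50 µM Fe²⁺. NADH signal gain over 30 min defined activity.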
* = called active by the depositor; i = inactive; ! = repeats disagree. Shown is part of a subset that was picked to be rich in hits. Potency means the concentration at half of the fitted maximal effect.

SMILES	KDM5B inhibitor
CCC(C)(C)C1CCc2c(sc(NC(=O)C3CC4CCC3C4)c2C#N)C1 (stereo not given)	i
CCc1nc2c(=O)n(CC(=O)NCc3ccc(SC)cc3)nc(C)c2s1	i
CCCc1noc(-c2ccn3c(CNC(=O)c4ccco4)nnc3c2)n1	28.2µM*
CCCCNc1nc(-c2ccc3c(c2)CC(C)N3S(C)(=O)=O)cs1 (stereo not given)	i
N#Cc1nc(C2CC2)oc1N1CCN(Cc2ccccc2Cl)CC1	i
CCO[C@H]1CN(Cc2ccccc2OCCn2ccnc2)C[C@@H]1O	i
COc1ccccc1CC(=O)N1CCc2c(nc[nH]c2=O)C1	i
O=c1c2nc(-c3cccnc3)ccc2ncn1Cc1ccccc1	i
c1ccc2oc(CN3Cc4[nH]cnc4C[C@H]3c3nc(-c4ccc5c(c4)OCO5)no3)cc2c1	35.5µM*
CNCCN1C(=O)CC[C@H]2CN(c3ncc(Cl)cc3F)CC[C@H]21	25.1µM*
COCCN1CCCCCC(O)c2cc(C(=O)N3CCN(c4ccccc4OC)CC3)ccc21 (stereo not given)	i
CN1Cc2cccn2CC1CNC(=O)c1nccn1C (stereo not given)	14.1µM*
Cc1ccc(NC(=O)Cn2ccn3nc(-c4ccccc4)c(CO)c3c2=O)cc1	i
CCCCNC(=S)Nc1cc(C)ccc1F	i
COc1ccccc1N1CCN(Cc2ccc(=O)n(C)c2)CC1	i
COc1ccc(S(=O)(=O)N2CCc3nn(CC4CC4)c(=O)n3CC2)cc1Cl	i
CC(Sc1cccc[n+]1[O-])C(=O)Nc1cccc2ccccc12 (stereo not given)	i
O=C1CC(c2ccc(C(F)(F)F)cc2)c2cnn(Cc3ccc4c(c3)OCO4)c2N1 (stereo not given)	i
Cc1cn2nc(C(=O)N3CCC(C(=O)NC4CCCCCC4)CC3)cc2c(=O)[nH]1	i
COc1ccc(-c2ccc3nc(-c4cccc(Cl)c4)oc3c2)c(OC)c1OC	7.94µM*
CC[C@@]1(O)CCN(C(=O)c2ccc(OC)c(N3CCOCC3)c2)C[C@H]1O	i
O=C(Nc1ccc(Cl)c(C(F)(F)F)c1)C(Cl)c1ccccc1 (stereo not given)	i
CCCC(=O)N(c1ccc(OC)cc1OC)C1C=CS(=O)(=O)C1 (stereo not given)	i
O=C(NNC(=S)Nc1ccc(F)cc1)Nc1ccccc1	i
CN1CC(=O)N(C2CCCNCC2)Cc2c1ncnc2N1CCC(C#N)CC1 (stereo not given)	i
SMILES	KDM5B inhibitor
CN1CC(=O)N(c2ccccc2F)Cc2c1ncnc2N1CCc2ccccc2C1	i
CCC(CC)NC(=O)COC(=O)c1cc(C)ccc1C	i
O=C(Cc1ccccc1Cl)N1CCC[C@H]1c1nc(-c2ccc(F)cc2)no1	i
O=C(NCC1CC1)c1cccc(OC2CN(Cc3cccc(F)c3)C2)c1	i
Cc1cc(-c2ccc(S(=O)(=O)N3CCN(c4cc(Cl)ccc4C)CC3)s2)on1	i
COCCn1c2c(c(=O)[nH]c1=O)C(c1cccc(Cl)c1)C1=C(N2)c2ccccc2C1=O (stereo not given)	i
COc1ccccc1-c1nc(C(=O)N(C)C)n2ccccc12	112µM*
CC1(C)C2CCC1(C)C(OC(=O)C[N+]1(C)CCOCC1)C2 (stereo not given)	i
CCCCn1c(=O)c2c(nc(-n3nc(C)c(C)c3C)n2Cc2ccc(F)cc2)n(C)c1=O	i
O=C(O)c1cc2ccc(OCCc3ccccc3)cc2[nH]1	i
Clc1ccccc1C1(c2ccnc(-c3ccccn3)n2)CCNCC1	i
Cc1ccc(CN2CCCN(c3ccc(C(=O)NCc4ccc5c(c4)OCO5)cc3)C2=O)cc1	i
O=C(Cc1ccc(F)cc1)N1CCCN(c2nc3ncccc3o2)CC1	i
CCOc1ccc(OCCSc2nc3ccccc3n2CC(O)CO)cc1 (stereo not given)	i
CN1CCC(NC(=O)c2cc(-c3ccccc3Cl)nc3ccccc23)CC1	i
O=C(Nc1ccc(F)cc1)C1=C(c2ccccc2)SCCO1	i
CS(=O)(=O)CC(O)c1cc2n(n1)CCN(c1cncc(C(N)=O)n1)C2 (stereo not given)	25.1µM*
COc1cccc(C(=O)N[C@@H]2CN(c3ncccn3)C[C@H]2CN(C)C)c1C	31.6µM*
Cc1ccsc1C(=O)NCc1cccnc1	i
Cc1ccc(-c2nc(C(=O)NCc3ccc(F)cc3Cl)no2)cc1	i
Cc1nn2c(c1-c1ccccc1OCc1ccccc1)N(C(=O)CN1CCOCC1)CCC2	i
CC1CCCN(c2oc(-c3ccc(Cl)cc3)nc2C#N)C1 (stereo not given)	i
O=C(OCC(=O)C12CC3CC(CC(C3)C1)C2)c1ccccc1Sc1ccc(C(F)(F)F)cc1[N+](=O)[O-]	i
COc1ccc(-c2nnc(SCC(=O)NC(C)c3ccc4c(c3)CCCC4)o2)cc1 (stereo not given)	i
COc1cccc(-c2cc3c(=O)n(CCNC(=O)c4cc(Cl)ccc4F)ccn3n2)c1	25.1µM*
SMILES	KDM5B inhibitor
Cn1ccnc1-c1ccc(N2CCC(CO)(CCOc3ccccc3)CC2)nn1	28.2µM*
FC(F)(F)c1ccc(Cl)c(N/N=C/c2cccc(OCc3ccccc3)c2)c1	i
C/C=C/C=C/C(=O)NC(C)c1ccc(F)cc1F (stereo not given)	i
O=C(CSc1ncnc2ccccc12)Nc1ccc(F)c(F)c1	i
Cn1ncc2c(C(=O)N3CCN(c4ncccn4)CC3)cc(-c3ccc(Cl)nc3)nc21	i
Cc1cc(C(F)(F)F)c(C#N)c(SCC#N)n1	i
CN(C)c1cccc(-c2cnc(NC(=O)c3ccncc3)c3c2CCO3)c1	i
CCCNc1c(NC(=O)Nc2ccc(OC)cc2OC)c(=O)oc2ccccc12	i
COc1cccc(Nc2ccc3c(n2)C(C)(C(=O)NC2CCN(C)CC2)CN(C)C3)c1 (stereo not given)	i
COc1ccc(-c2noc([C@@H]3CCCN3C(=O)c3ccc(OC)cc3C)n2)cc1	i
Cc1nn2c(c1-c1ccccc1Oc1ccccc1)N(CC1CC1)CCC2	31.6µM*
Cc1ccc(CNC(=O)Cn2ccn3nc4c(c3c2=O)CCCCC4)cc1	5.62µM*
CC(=O)N(c1nc(CSc2nnc(C3CC3)n2C2CC2)cs1)c1ccc(C)cc1C	i
OCCNc1cc(N2CCCC(CO)(Cc3ccccc3F)C2)ncn1 (stereo not given)	i
Cc1c(C(=O)Nc2ccc3c(c2)C(=O)OC3)nnn1-c1ccc(Br)cc1	i
O=C(NCc1ccc(-n2cccn2)cc1)c1ccc(F)cc1Br	i
Cc1cc(C(=O)N2CCCC(c3nc(C4CCOCC4)no3)C2)nn1C (stereo not given)	i
Cc1cccc(NC(=O)COc2cccc(/C=N/O)c2)c1C	i
Cc1noc2c(-c3ccc4c(ccn4C)c3)cc(-c3cccnc3)nc12	31.6µM*
Cc1ccccc1NC(=O)c1ccc2c(c1)OCCN(CCC(F)(F)F)C2	i
CCCCCCNC(=O)C(C#N)c1nc2ccccc2nc1N1CCCCC1 (stereo not given)	i
Cn1nc(C(=O)NCc2cccc(Cl)c2)c2ccccc2c1=O	i
O=C(O)CCC(=O)c1cccc(Br)c1	i
CC(C)NC(=O)Cc1csc2nc(-c3ccccc3)cn12	i
Cn1c(=O)c2c(nc(NCCCO)n2Cc2cccc(Cl)c2)n(C)c1=O	i
Cc1ccccc1[C@H]1[C@@H](C(=O)N(C)Cc2ncccc2C)C[C@@](C)(C(=O)O)N1C	i
C#CCNC(=O)c1nc(-c2ccccc2)c2ccccn12	31.6µM*
Cc1cccc(NC(=S)N(CCC(C)C)C(C)c2cccs2)c1 (stereo not given)	i
O=C(Nc1ccc2nc(SCc3cccc4ccccc34)sc2c1)c1ccc(Cl)cc1	i
Cc1cccc(CN2CCCC(O)(CNCc3ncccc3C)C2=O)c1 (stereo not given)	28.2µM*
